Experimental data taken from article PMC4336329 (PLoS ONE, 2015).
The whole screen tested about 310,000 compounds, of which about 14,000 (4.5%) showed an effect of 50% or more. The effect is printed as a negative number. For the sample, strong results were picked, then their nearest neighbours and some compounds at random.

Each molecule was assayed against human ether-à-go-go-related gene (hERG) potassium channel (human, UniProt Q12809) (assay: primary screen, population patch clamp on CHO cells stably expressing hERG; higher = less effect of the substance).
human ether-à-go-go-related gene (hERG) potassium channel, sequence (Q12809 whole entry, looked up): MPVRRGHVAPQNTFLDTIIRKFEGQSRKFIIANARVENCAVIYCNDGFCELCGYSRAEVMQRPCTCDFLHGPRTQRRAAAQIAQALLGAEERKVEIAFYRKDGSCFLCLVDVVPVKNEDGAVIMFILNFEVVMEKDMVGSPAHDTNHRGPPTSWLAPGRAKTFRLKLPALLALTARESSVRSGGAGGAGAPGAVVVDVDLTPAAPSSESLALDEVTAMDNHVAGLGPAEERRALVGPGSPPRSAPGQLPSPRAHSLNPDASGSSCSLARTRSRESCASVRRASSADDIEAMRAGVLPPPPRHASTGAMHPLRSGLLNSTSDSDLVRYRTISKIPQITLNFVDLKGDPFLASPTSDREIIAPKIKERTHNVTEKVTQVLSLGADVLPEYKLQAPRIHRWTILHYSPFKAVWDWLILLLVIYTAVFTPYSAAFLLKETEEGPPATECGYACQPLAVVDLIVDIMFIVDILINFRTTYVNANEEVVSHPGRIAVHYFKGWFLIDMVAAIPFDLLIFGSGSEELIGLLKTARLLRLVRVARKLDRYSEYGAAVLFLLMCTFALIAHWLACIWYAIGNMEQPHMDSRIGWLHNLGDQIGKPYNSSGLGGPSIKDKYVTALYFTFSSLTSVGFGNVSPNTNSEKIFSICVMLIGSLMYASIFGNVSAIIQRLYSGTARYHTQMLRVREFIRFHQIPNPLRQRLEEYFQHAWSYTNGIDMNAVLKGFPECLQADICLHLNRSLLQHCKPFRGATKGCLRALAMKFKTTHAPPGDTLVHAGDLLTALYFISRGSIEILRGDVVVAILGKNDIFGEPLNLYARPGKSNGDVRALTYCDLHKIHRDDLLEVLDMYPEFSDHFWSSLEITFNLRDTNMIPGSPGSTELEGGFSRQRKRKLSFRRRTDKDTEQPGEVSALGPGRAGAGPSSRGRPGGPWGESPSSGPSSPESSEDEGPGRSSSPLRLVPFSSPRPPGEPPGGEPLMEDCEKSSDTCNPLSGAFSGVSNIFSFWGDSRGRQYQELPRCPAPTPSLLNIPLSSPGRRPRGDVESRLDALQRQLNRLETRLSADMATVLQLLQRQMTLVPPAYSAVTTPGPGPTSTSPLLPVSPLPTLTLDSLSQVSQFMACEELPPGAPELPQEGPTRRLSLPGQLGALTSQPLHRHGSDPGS
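Note: peak tail current of the secondary pulse compared with the same well before compound.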

In order of rising “hERG current change (%, negative = inhibition) at 10uM” value:
1. Cc1ccc(C(=O)N2CCC(C(=O)Nc3cccc([N+](=O)[O-])c3)CC2)cc1  -80.1%
2. CCN(CC)CCSc1nnc2c3cc(C)ccc3n(Cc3ccccc3)c2n1  -79.1%
3. Cc1ccc(N2CCN(C(=O)Nc3cccc([N+](=O)[O-])c3)CC2C)cc1 (stereo not shown)  -78.3%
4. CCN(CC)CCSc1nnc2c3cc(F)ccc3n(Cc3ccccc3)c2n1  -77%
5. Cn1c(-c2ccc3c(c2)OCO3)cnc1NCc1cccc(Cl)c1.O=C(O)C(=O)O  -74%
6. Cc1ccc(CNC(=O)CSc2nc3ccccc3c(=O)n2CCCO)cc1  -73%
7. O=C(Nc1ccccc1)C1CCN(C(=O)c2ccc([N+](=O)[O-])cc2)CC1  -71.4%
8. CC(=O)c1cccc(NC(=O)C2CCN(C(=O)c3ccc([N+](=O)[O-])cc3)CC2)c1  -69.6%
9. COc1cccc(NC(=O)CSc2nc3ccccc3c(=O)n2CCCC(=O)N2CCCC2)c1  -67.3%
10. CCN(CCCNC(=O)Cn1ncc2c([nH]c3ccccc32)c1=O)Cc1ccccc1  -67%
11. Cc1ccc(-c2nc(CN3CCCCC3)cc(CN3CCCCC3)c2O)cc1.Cl  -62.5%
12. O=C(CSc1nc2ccccc2c(=O)n1CCCC(=O)N1CCCC1)NCc1ccco1  -62.4%
13. CC(C)(C)c1ccc(C(=O)Nc2ccc(Oc3cccnc3)nc2)cc1  -61.2%
14. Cn1c(-c2ccc3c(c2)OCO3)cnc1NCc1ccccc1.O=C(O)C(=O)O  -60%
15. Cc1ccc(CNc2ncc(-c3ccc4c(c3)OCO4)n2C)cc1.O=C(O)C(=O)O  -59%
16. CCN(CCCNC(=O)Cn1ncc2c([nH]c3ccc(C)cc32)c1=O)Cc1ccccc1  -58.5%
17. COc1ccc(NC(=O)COC(=O)c2ccccc2SCC(=O)N2CCCC2)cc1  -53.9%
18. COCCCn1c(SCC(=O)NCc2ccccc2)nc2ccccc2c1=O  -48.6%
19. CCc1cccc(C)c1NC(=O)C1CCN(C(=O)c2ccc([N+](=O)[O-])cc2)CC1  -48.2%
20. CC(C)N(CCCNC(=O)Cn1ncc2c([nH]c3ccccc32)c1=O)Cc1ccccc1  -48.1%
21. CCn1c(SCC(=O)Nc2cccc(OC)c2)nc2ccccc2c1=O  -47.1%
22. Cc1ccc(NC(=O)CSc2nc3ccccc3c(=O)n2CCCC(=O)N2CCCC2)cc1  -44.5%
23. O=C(Nc1cccc([N+](=O)[O-])c1)C1CCN(C(=O)Cc2ccccc2)CC1  -43.3%
24. O=C(CSc1nc2ccccc2c(=O)n1CCCO)NCc1ccccc1  -41.5%
25. O=C(Nc1cccc([N+](=O)[O-])c1)N1CCN(c2ccccc2)CC1  -38.7%
26. N#CCSc1nc2ccccc2c(=O)n1CCCC(=O)NCc1ccco1  -33.7%
27. Cc1ccc2[nH]c3c(=O)n(CC(=O)NCCCN(C)Cc4ccccc4)ncc3c2c1  -31.6%
28. O=C(Nc1ccc(Oc2cccnc2)nc1)c1ccc(C(F)(F)F)cc1  -30%
29. COC(=O)c1ccc(COc2ccc(F)cc2)o1  -27.4%
30. COc1cc(NC(=O)COC(=O)c2ccccc2SCC(=O)N2CCCC2)cc(OC)c1  -25.7%
31. CC(C)(C)c1nc(CN2CCCCC2)cc(CN2CCCCC2)c1O  -24.2%
32. CC(=O)NCCn1c(SCC(=O)NCc2ccco2)nc2ccccc2c1=O  -23.9%
33. Cn1c(-c2ccc3c(c2)OCO3)cnc1NCc1cccc(O)c1.O=C(O)C(=O)O  -23.1%
34. NNc1nnc2c3cc(F)ccc3n(Cc3ccccc3)c2n1  -22.4%
35. Cc1ccccc1OCC(O)Cn1c(NCCN(C)C)nc2c1c(=O)n(C)c(=O)n2C (stereo not shown)  -20.3%
36. CC(=O)c1ccc(NC(=O)N2CCN(c3ccc(C)cc3)C(C)C2)cc1 (stereo not shown)  -19.6%
37. CCOC(=O)N1CCN(C(=O)C2CCN(S(=O)(=O)c3ccc(F)cc3)CC2)CC1  -19.3%
38. CC(C)(C)c1ccc(C(=O)Nc2cccnc2)cc1  -18.7%
39. CC(OC(=O)c1ccc(O)cc1)C(=O)Nc1nc(-c2ccccc2)cs1 (stereo not shown)  -17.8%
40. CCOC(=O)c1c(C)nc2c(c1-c1ccccc1)C(=O)CC(C)(C)C2  -16.8%
41. Cn1c(-c2ccc3c(c2)OCO3)cnc1N  -16.5%
42. CC1CC(C)CN(CCCNC(=O)Cc2c(C(=O)O)n(C)c3ccccc23)C1 (stereo not shown)  -15.9%
43. Cc1ccc(-c2nc(CN(C)C)cc(CN(C)C)c2O)cc1.Cl  -14.6%
44. CC(=O)NC1C(OCc2cccc(Br)c2)OC(COC(C)=O)C(OC(C)=O)C1OC(C)=O (stereo not shown)  -12.4%
45. CSc1ccccc1C(=O)NC1CCCN(Cc2ccccc2F)C1 (stereo not shown)  -11.5%
46. O=C(Nc1nc(N2C(=O)c3ccccc3C2=O)n(-c2ccccc2)n1)c1ccc(Cl)cc1  -7.9%
47. O=C(NC1CCCC1)c1ccc(CS(=O)(=O)Cc2ccccc2F)o1  -7.89%
48. Cn1c(-c2ccc3c(c2)OCO3)cnc1NC(=O)CCC(=O)NCCc1ccccc1  -6.98%
49. CC(=O)Nc1sc2c(c1CN1CCN(c3ccc(F)cc3)CC1)CCCC2  -6.73%
50. O=c1cc(CNc2cc(C(F)(F)F)cc(C(F)(F)F)c2)nc2sccn12  -6.36%
51. COc1cc(C2C(C#N)=C(N)Oc3cc(N(C)C)ccc32)cc2c1OCO2 (stereo not shown)  -6.32%
52. Cn1nc(OCCOc2ccccc2)ccc1=O  -4.45%
53. O=C1NCCCC1C(=O)N/N=C/c1ccccc1 (stereo not shown)  -4.35%
54. Cc1ccc(CNc2ccc3c(c2)OCO3)cc1  -4.29%
55. O=C(Nc1ccc(F)cc1)C1CCN(C(=O)c2ccc([N+](=O)[O-])cc2)CC1  -4.16%
56. CSc1cccc(NC(=O)/C=C/c2ccc(Cl)cc2)c1  -4.08%
57. NC(=O)c1ccc(Oc2ncc(C(F)(F)F)cc2Cl)cc1  -3.77%
58. O=C(NCc1cccs1)c1ccccc1F  -3.47%
59. COc1ccc(CCN2C(=O)CSC2c2cccc([N+](=O)[O-])c2)cc1OC (stereo not shown)  -3.39%
60. COc1nc(N=C(N)N)nc2c(C)cccc12  -2.93%
61. COc1cc(C(=O)N2CCC(C(=O)Nc3cccc(C(C)=O)c3)CC2)cc(OC)c1OC  -2.12%
62. CC(=O)Nc1ccc(NC(=O)C2CCN(C(=O)c3ccc([N+](=O)[O-])cc3)CC2)cc1  -0.926%
63. CC(=O)c1cccc(NC(=O)C2CCN(C(=O)c3ccccc3Cl)CC2)c1  -0.359%
64. CNC(C)C#Cc1ccc2c(=O)c3c(OC)cccc3oc2c1 (stereo not shown)  0.579%
65. CS(=O)(=O)Nc1ccc(C(=O)NCc2ccccn2)cc1  0.863%
66. O=C(NCc1cccc(Cl)c1)c1ccc2c(c1)OCO2  0.973%
67. COc1ccccc1NS(=O)(=O)c1ccc(O)cc1  1.44%
68. O=C(c1cc2sccc2n1Cc1ccccc1)N1CCCc2ccccc21  1.8%
69. CSc1nnc2c3cc(C)ccc3n(Cc3ccccc3)c2n1  2.55%
70. O=C(Cn1ncc2c([nH]c3ccccc32)c1=O)NCCc1ccccc1  3.06%
71. CCCCC(=Nc1ccccc1OC)C1=C(O)CC(c2ccccc2)CC1=O (stereo not shown)  3.11%
72. Cc1ccc(NC(=O)c2oc3ccc(S(=O)(=O)N4CCOCC4)cc3c2C)c(C)c1  5.03%
73. CC(=O)Nc1ccc(NC(=O)COC(=O)c2ccccc2SCC(=O)N2CCCC2)cc1  5.48%
74. CCOc1ccc(C(=O)CCC(=O)Nc2ncccc2O)cc1  5.51%
75. COc1ccc2c(CC(=O)Nc3ncc(C)s3)coc2c1  5.72%
76. CC(=O)Nc1ccc(S(=O)(=O)Nc2nc3ccccc3nc2Nc2ccccc2)cc1  10.3%
77. COC(=O)c1c(NC(=O)CCCC(=O)O)sc2c1CCCCC2  12.2%
78. CSc1nnc2c3cc(F)ccc3n(Cc3ccccc3)c2n1  13.6%
79. CCOc1ccc(-c2n[nH]c(C)c2-c2ccccn2)c(O)c1  13.6%
80. COc1cc(/C=C2/SC(=S)N(CCC(=O)Nc3ccccc3)C2=O)cc(OC)c1OC  13.8%
81. CN(C)c1ccc(C(CC(=O)O)C(=O)O)cc1 (stereo not shown)  14.4%
82. NC(=O)CN1C2CCC1CC(NC(=O)C1CC1)C2 (stereo not shown)  14.7%
83. CCOc1cc(N2CCOCC2)c(OCC)cc1NC(=O)C(C)(C)C  17.4%
84. CCN(CCCNC(=O)Cn1ncc2c([nH]c3ccc(C)cc32)c1=O)c1ccccc1  19%
85. CNC(=O)c1ccccc1Sc1ccccc1C#N  19.1%
86. Cc1ccc2c(c1)c1nnc(SCC(=O)Nc3cccc(Cl)c3C)nc1n2CC(=O)O  19.6%
87. Cc1ccccc1OCC(=O)OCn1nnc2ccccc2c1=O  19.6%
88. O=C(Nc1ccc(C(=O)N2CCCC2)cc1)c1ccccc1Br  19.8%
89. Cc1ccc2[nH]c3c(=O)n(CC(=O)NCc4ccco4)ncc3c2c1  21.9%
90. O=S(=O)(Nc1ncccn1)c1ccc(NC(=S)N2CCN(Cc3ccc(F)cc3Cl)CC2)cc1  22%
91. CC(=O)Nc1ccc(NC(=O)CN(C)S(=O)(=O)c2ccc3nc(C)sc3c2)cc1  25.7%
